# Screens (PubChem)
# NRP1-CendR mod: modulators of CendR peptide binding to human neuropilin-1 | AID 602438 | O14786 | 360,000 tested, 0.85% active | FAM-RPARPAR peptide binding to NRP-1, fluorescence polarization | inhibition, % at 25 µM;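 active = inhibition or corrected inhibition above about 18%, plus a signal ratio from 0.5 to 1.5, limit read from the data, passing the limit was not always enough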
# Target sequence (O14786 whole entry, looked up): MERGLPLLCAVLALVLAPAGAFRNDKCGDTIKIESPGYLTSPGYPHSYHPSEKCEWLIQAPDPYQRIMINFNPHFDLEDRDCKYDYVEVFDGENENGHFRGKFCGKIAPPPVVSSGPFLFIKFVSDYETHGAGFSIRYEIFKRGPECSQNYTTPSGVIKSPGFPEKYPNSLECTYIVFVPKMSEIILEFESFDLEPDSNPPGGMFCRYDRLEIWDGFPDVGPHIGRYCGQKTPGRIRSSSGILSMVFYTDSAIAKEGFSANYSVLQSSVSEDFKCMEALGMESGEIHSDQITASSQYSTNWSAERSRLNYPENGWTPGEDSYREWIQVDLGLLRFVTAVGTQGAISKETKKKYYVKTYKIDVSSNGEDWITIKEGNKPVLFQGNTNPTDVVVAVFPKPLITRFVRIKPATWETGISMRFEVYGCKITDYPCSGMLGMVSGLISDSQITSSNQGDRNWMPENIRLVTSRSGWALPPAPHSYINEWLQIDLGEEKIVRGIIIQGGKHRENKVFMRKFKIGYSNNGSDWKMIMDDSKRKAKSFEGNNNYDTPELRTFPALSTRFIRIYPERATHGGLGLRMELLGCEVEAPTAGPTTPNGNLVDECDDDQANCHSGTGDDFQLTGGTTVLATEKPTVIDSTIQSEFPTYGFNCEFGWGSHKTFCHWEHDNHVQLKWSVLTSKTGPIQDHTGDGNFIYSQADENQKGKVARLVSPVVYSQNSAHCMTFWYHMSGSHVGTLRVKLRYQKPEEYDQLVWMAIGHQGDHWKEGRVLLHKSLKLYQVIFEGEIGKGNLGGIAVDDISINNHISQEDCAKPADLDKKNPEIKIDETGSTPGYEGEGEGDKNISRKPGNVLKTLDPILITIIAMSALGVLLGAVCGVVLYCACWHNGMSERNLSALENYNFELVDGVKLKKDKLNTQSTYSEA
# PABP FP inh: PABP-poly(A) binding inhibition. P11940. PABP-poly(A) RNA binding, fluorescence polarization. inhibition, % at 35 µM. 290,000 tested, 1% active;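 note: calls also rest on retests at 20 µM and on dose response follow-up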
# eIF4H FP inh: inhibitors of RNA binding by human eIF4H; eIF4H fluorescence polarization binding assay; inhibition, % at 35 µM; 290,000 tested, 0.94% active; Q15056;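 note: calls also rest on retests at 20 µM and on dose response follow-up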
# PABP1 MLLE inh: inhibitors of microRNA-mediated deadenylation, human PABP1 MLLE binding; P11940; GST-MLLE / FITC-PAM2 fluorescence polarization; inhibition, % at 20 µM; 360,000 tested, 0.36% active; AID 588489; in the data active = inhibition above about 35%, passing the limit was not always enough;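 note: plate controls were DMSO wells with GST-MLLE for no effect and wells lacking GST-MLLE protein for full effect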
# * = called active by the depositor; . = not tested or not shown; + = active, no number. The list is not random: actives were taken first. Their share in the collection is about 2.1%. Unless noted, the rule behind the calls is not given here.
SMILES,NRP1-CendR mod,PABP FP inh,eIF4H FP inh,PABP1 MLLE inh
O=C(NNC(=O)c1cc(-c2ccco2)nc2ccccc12)c1ccccc1,-7.4,28.6,24.0,11.9
O=C(NCc1ccccc1)C1CCC1,40.3*,-3.0,-11.7,14.6
CC1=NN2C(=N)/C(=C\c3cc(C)n(Cc4ccccc4)c3C)C(=O)N=C2S1,-12.1,0.4,1.3,-2.4
COc1ccc(C(C)(C)C)cc1NC(=O)c1c(C)noc1C,9.6,1.0,-9.7,14.4
Cc1cc2cc(C(c3nnnn3Cc3ccco3)N3CCCCC3)c(=O)[nH]c2cc1C (stereo not drawn),-56.7,54.4*,56.6*,-21.3
C=CCn1c(=S)[nH]c2cc(C(=O)NCCc3ccc(S(N)(=O)=O)cc3)ccc2c1=O,-3.8,.,.,-67.2
C[C@H]1CN([C@@H](C)CO)S(=O)(=O)c2ccc(Br)cc2O[C@H]1CN(C)C(=O)c1cccnc1,5.0,.,.,-1.8
COC1=CC(=O)c2nc(Cl)ccc2C1=O,25.6*,.,.,9.1
CCOC(=O)C1=C(c2ccccc2)OC(N)=C(C#N)C1c1ccncc1 (stereo not drawn),10.1,-3.0,5.2,12.7
CCCCN(C=O)c1c(CC)nc2ccc(C(=O)N(C)Cc3ccccc3)cn12,9.4,.,.,2.5
O=C(Nc1ccccc1Cl)c1ccc2ccccc2c1,0.1,7.3,-2.9,-6.1
CC1CCN(C(=O)c2[nH]cnc2C(=O)NCc2ccc(CNC(=O)OC(C)(C)C)cc2)CC1,30.0*,.,.,0.4
CCCCCc1ccc(CC(=O)O)cc1,38.4*,-2.1,-9.0,4.2
COc1ccc(NC(=O)Nc2nnc([C@H]3C[C@H](O)[C@@H](CO)O3)s2)cc1,-11.1,.,.,-14.2
O=C(NCCc1ccc(F)cc1)C1CCN(C(=O)Nc2ccccc2)CC1,8.8,.,.,7.3
NC1=C(Cl)C(=O)c2ccccc2C1=O,26.9*,.,.,16.5
c1ccc(CN2CCN(C3=Nc4cccc5cccc3c45)CC2)cc1,-31.2,70.7,94.0*,-21.6
N#Cc1c(-c2ccccc2)[nH]c(=O)[nH]c1=O,27.4*,-2.9,-10.1,5.1
COc1ccnc(CN(C)C(=O)C2CCC(=O)N(CCN(C)C)C2)c1 (stereo not drawn),0.2,26.7,54.0*,-7.7
CCOc1ccc2[nH]c(=O)c(C(c3nnnn3Cc3ccco3)N3CCN(C)CC3)cc2c1 (stereo not drawn),6.8,28.6,39.4,-13.8
O=C(COC(=O)Cc1ccccc1[N+](=O)[O-])NNC(=O)c1ccc([N+](=O)[O-])cc1,19.8,.,.,11.2
O=C(NC1CCN(Cc2ccc3ccccc3c2)CC1)c1ccccc1,4.9,-7.7,1.6,-2.0
CCOC(=O)C1(C)CCN1C(=O)c1ccc(OC)c(F)c1 (stereo not drawn),-2.6,.,.,1.0
COc1ccc(NC(=O)CCC(=O)NCc2ccco2)c([N+](=O)[O-])c1,0.4,-11.3,-15.9,3.2
O=C1NN(c2ccc(Cl)c(Cl)c2)C(=O)/C1=C/c1cccc(OC(=O)c2cccs2)c1,.,55.6*,82.1*,.
SMILES,NRP1-CendR mod,PABP FP inh,eIF4H FP inh,PABP1 MLLE inh
Nn1c(SCc2ccccc2)nc2c(cnn2-c2ccccc2)c1=O,22.3*,0.3,1.5,-3.0
O=C1C=CC(=Nc2cccc3c2C(=O)c2ccccc2-3)O1,-29.1,.,.,56.3*
Cc1cccc(N2CCN(C(=O)Cc3cn(C)c4ccccc34)CC2)c1C,3.2,84.1*,112.2*,18.5
CC(=O)NCc1ccc(C(=O)CN2C(=O)NC3(CCCCC3C)C2=O)s1 (stereo not drawn),-8.8,.,.,2.4
Cc1ccc(Cn2c(C3CCCN3c3nc(-c4ccc(F)cc4)cs3)nc3cc(C(=O)NCCCO)ccc32)cc1 (stereo not drawn),-1.0,.,.,-12.3
CCOC(=O)[C@H]1[C@H]2COc3cc(OC)ccc3[C@@H]2N2C(=O)N(c3cccc(F)c3)C(=O)[C@@]12C,12.7,.,.,-0.3
CCN(CC)CCn1c(SCC(=O)NCc2ccccc2)nc2c(sc3ccccc32)c1=O,-12.0,52.1*,4.5*,27.8
CCc1nc2c(OCCOc3ccc(F)cc3)cccn2c1N(C)C(=O)C(C)C,-7.9,.,.,1.9
CC(=O)N1CCC(C(=O)N2CCN(S(=O)(=O)c3cccs3)CC2)CC1,37.2*,9.6,6.3,1.8
O=C(O)CCN1C(=O)/C(=C\c2ccncc2)SC1=S,11.4,-9.3,-1.1,26.6
O=C(O)C1(C(=O)O)CCC2(CCCCC2)CC1,-4.3,.,.,8.3
CCSc1nc(=S)n(-c2ccccc2)c(C)c1C(C)=O,3.9,5.5,2.5,43.3*
Cn1c(N)c(C(=O)COC(=O)c2cc(-c3ccco3)nc3ccccc23)c(=O)n(Cc2ccccc2)c1=O,.,-8.7,70.3,.
C=CCc1cccc(/C=N/n2c(C)nnc2C)c1O,19.5*,12.1,8.4,22.5
COCCCn1c(SCC(=O)NC2CCCCC2)nnc1-c1ccncc1,-16.3,-4.8,0.0,-2.0
CC(Nc1ccc2ccccc2c1)C(=O)N/N=C/c1ccncc1 (stereo not drawn),25.4*,.,.,11.0
CC1(C)Cc2c(cnn2-c2ccccc2)C(NC(=O)CCN2CCCC2=O)C1 (stereo not drawn),-5.7,-3.1,-9.0,9.0
COc1cccc(NC(=S)N2CCC(C(=O)c3ccc(F)cc3)CC2)c1,0.9,.,.,-121.1
Cc1cc2nccc(-c3ccc(Cl)cc3Cl)n2n1,-1.8,3.7,1.0,2.9
COc1ccc(CN2CC[C@H]3C=CC[C@@H](C(=O)NCCc4ccccc4)[C@H]3C2=O)cc1OC,23.6*,.,.,-1.7
CC(C1SC(=S)NC1=O)C1SC(=S)NC1=O (stereo not drawn),-173.7,.,.,6.2
CC(/C=C1\SC(=S)N(CCC(=O)Nc2ccccc2O)C1=O)=C\c1ccccc1,-69.9,+,50.6,-50.6
Cc1ccc(CSC2=Nc3ccccc3C3=NC(CC(=O)NCc4ccco4)C(=O)N23)cc1 (stereo not drawn),-14.5,29.1*,51.4*,-7.6
O=C(NCc1cccs1)c1ccc(Cl)c(S(=O)(=O)N2CCOCC2)c1,30.8*,.,.,-25.0
COC(=O)[C@@]1(Cc2ccc(OC)cc2)[C@H]2c3cc(C(=O)N4CCCC4)n(CCN4CCOCC4)c3C[C@H]2CN1C(=O)c1ccccc1,22.9*,.,.,.
SMILES,NRP1-CendR mod,PABP FP inh,eIF4H FP inh,PABP1 MLLE inh
COc1cccc(CC(=O)OCC(=O)N(C)CC(=O)Nc2ccccc2Cl)c1,19.9*,.,.,0.6
CN(C)C(=O)c1ccc(NC(=O)COc2cccc(Oc3ccccc3)c2)cc1,10.3,56.7*,23.2,-1.9
OCCOCCn1c(C(CO)Nc2nc(-c3cccc(Br)c3)cs2)nc2ccccc21 (stereo not drawn),22.9*,.,.,5.5
Cc1ccc(C(=O)Nc2ccccc2C(=O)O)cc1S(=O)(=O)Nc1ccc(Br)cc1,-26.9,.,.,1.2
O=C(O)c1cccc(-n2cccc2/C=C\[N+](=O)[O-])c1,-7.9,58.5*,98.6,-52.6
Cc1ccc(-c2cc(C(=O)N/N=C/c3ccccc3O)n[nH]2)o1,2.9,7.2,7.9,-6.1
Cc1cc(C)c(NC(=O)NC(=O)c2cccc(F)c2)c(C)n1,-8.1,9.0,-2.9,-8.1
O=C1C=C(N2CCOCC2)c2cccc3cccc1c23,28.0*,.,.,95.0
